Hit rate of the full screen: of about 69,000 compounds, about 8,600 (12%) showed an effect of 50% or more. For the sample, strong results were picked, then their nearest neighbours and some compounds at random.

This assay deals with Plasmodium berghei. The assay can be described thus: Screen against P. berghei liver stage (PbLuc), transformed with Luciferase, at 10uM. It counts as functional, HepG2. To be noted: tested at 10 uM.
With `CC(C)OCCCN(Cc1ccncc1)Cc1cc(F)ccc1F`, the INHIBITION was -16.5%.
In the case of `c1cnn(-c2ccc(CCNC3CCN(C4CC4)C3)cc2)c1` (centres undefined), the INHIBITION worked out at 14.2%.
For the compound `CCS(=O)(=O)c1ccc2oc([C@H]3CCN(Cc4ccccc4)C3)nc2c1`, the INHIBITION is recorded as -81.2%.
Turning to `Cc1nn(C)c2ncc(CN3CCCCCC3)cc12`, the INHIBITION is 44.9%.
Regarding `Cc1cc(C(=O)N2CCN(S(C)(=O)=O)[C@@H](C)C2)c(F)cc1F`, the INHIBITION is reported as -14.2%.
`CC(=O)N1CCN(C(=O)Cc2cnc(-c3c(Cl)cccc3Cl)s2)CC1`: the INHIBITION was determined as 13.8%.
Regarding `CN(c1ncnc2c1cnn2C)C1CCCN(c2cccnn2)C1` (centres undefined), the INHIBITION is -12.7%.
Regarding `CC(=O)Nc1ccc(CNCC(O)c2ccccc2)cc1` (centres undefined), the INHIBITION came out at 39.7%.
On to `COc1ccc(CCNC(=O)N2CCN(C)[C@@H]3CS(=O)(=O)C[C@@H]32)cc1`, for which the INHIBITION is 31.9%.
For the compound `Cc1sc2nc(C(F)(F)F)nc(N3CCN(C)CC3)c2c1C`, the INHIBITION came to 65.8%.
Regarding `Cc1cnccc1CN(C)C1CCN(c2ncnc3[nH]cnc23)CC1`, the INHIBITION turned out to be 48.9%.
With `CN(Cc1cnn(C)c1)C(=O)NC1CCN(c2ncccn2)CC1`, the INHIBITION worked out at 3.04%.
In the case of `Cc1nc(CN2CCCn3cnc(COC(C)C)c3C2)cs1`, the INHIBITION was 66%.
Regarding `Cc1noc(CCCC(=O)N(CCC(=O)O)Cc2ccc(F)c(F)c2)n1`, the INHIBITION was -13%.
Consider `O=C(Cc1c[nH]c(=O)[nH]c1=O)N1CCCCC1CCc1cccc(O)c1` (centres undefined), for which the INHIBITION is 57.6%.
In the case of `CN1CCCN(c2ncnc(N3CCOCC3)c2N)CC1` it was 32.2%; in that of `CCOC(=O)COC1CCN(C(C)=O)CC(=O)N(C)c2ccccc21` (centres undefined), 22.2%.
In the case of `CN(C(=O)c1cccc(Cl)c1)C1CCN(c2ccccn2)CC1` it was 31.3%; in that of `Cc1ccc(CN2CCc3[nH]nc(C(=O)N(C)C)c3C2)s1`, 8.74%; in that of `O=C(c1ccc(Sc2ccccn2)cc1)N1CCCSCC1`, -1.3%.
As to `CCn1nc2ccc(S(=O)(=O)N3CCSCC3)cn2c1=O`, the INHIBITION is listed as 7.92%.
For the compound `COc1ccc(CCNC(=O)Cn2ncc3c2c(C)nn3C)cc1`, the INHIBITION came out at 28.4%.
As to `Cn1cnc2ccc(NC(=O)CCCn3cccn3)cc2c1=O`, the INHIBITION was found to be 2.84%.
As to `O=C(Cc1ccsc1)NCC1OCCc2cn(CC3CC3)nc21` (centres undefined), the INHIBITION came to -46.6%.
In the case of `CS(=O)(=O)N[C@@H]1CCO[C@]2(CCN(C(=O)c3cscn3)C2)C1` it was 35.7%; in that of `O=C(c1ccsc1)N1C[C@@H]2C[C@@H](c3nnc(C4CC4)o3)O[C@@H]2C1`, -31.6%.
In the case of `Cc1nc(C(C)n2cc3[nH]cccc-3c2=O)cs1` (centres undefined), the INHIBITION is listed as 33.7%.
Turning to `Cc1nc(C)c(C(=O)N2CCc3ccc(F)cc3C2C)o1` (centres undefined), the INHIBITION is given as -11.6%.
Take `COCCN1CCCC2(CCN(Cc3nnc(C4CC4)o3)C2)C1=O` (centres undefined): the INHIBITION is reported as 51.2%.
On to `c1ccc2nc(CN3CCCC3c3noc(C4CC4)n3)ccc2c1` (centres undefined), for which the INHIBITION is on record as 54.7%.
In the case of `CC(C)(C)c1nc2cc(NC(=O)Cn3ccc(=O)[nH]c3=O)ccc2o1` it was 20%.
Regarding `COc1ccc(-c2nnc([C@H]3CCN(C4CCC4)C3)o2)cc1`, the INHIBITION is 57.8%.
In the case of `c1csc(CN2Cc3nc(CN4CCCC4)oc3C2)c1`, the INHIBITION is recorded as 33.5%.
Turning to `O=C(NCC1(O)CCC1)NC(c1cc(F)ccc1F)C1CC1` (centres undefined), the INHIBITION was 31.2%.
As for `Cc1cc(C(=O)N2CCCC(c3cc(C(F)(F)F)[nH]n3)C2)[nH]n1` (centres undefined), the INHIBITION was found to be 29.7%.
Turning to `COc1ccccc1CN1CCCC2(Cc3ccccc3CNC2=O)C1` (centres undefined), the INHIBITION is 11%.
In the case of `NC(=O)CC1CCN(C(=O)NCc2cccc(-n3cccn3)c2)CC1` it was -0.378%; in that of `COCCCSc1ccc(NCc2ccc(C)cn2)cc1`, 72.2%.
In the case of `CC1(C)CNC(=O)c2nc(CCN3CCC(O)CC3)[nH]c2C1`, the INHIBITION came to 53.3%.
In the case of `CCS(=O)(=O)NCc1nc(C)cc(N2CCCC2)n1` it was 25.1%; in that of `O=S(=O)(C1CC1)N1CCC2(COCc3cnc(N4CCOCC4)nc32)C1` (centres undefined), -8.69%.
Take `CN1CC=C(c2noc(CCC(=O)N3CCc4ccccc4C3)n2)CC1`: the INHIBITION turned out to be 77.2%.
In the case of `O=C1NCCN1C1CCN(Cc2nc(-c3ccoc3)no2)CC1`, the INHIBITION came to 17%.
On to `c1cnnc(N[C@@H]2CC[C@@H]3CN(Cc4ccc5cc[nH]c5c4)C[C@@H]32)c1`, for which the INHIBITION amounted to -4.68%.
On to `Cc1nc(O)cc([C@@H]2CN(S(=O)(=O)N(C)C)C[C@H]2c2ccccc2F)n1`, for which the INHIBITION is on record as -6.15%.
In the case of `CN(C)C(=O)C1CCc2nnc(C(C)(C)C)n21` (centres undefined), the INHIBITION is -7.25%.
Consider `O=C(O)c1ccc(F)c(S(=O)(=O)N2CCOc3ccccc32)c1`, for which the INHIBITION is reported as 32.44%.
For the compound `Cc1ccnc(NC(=O)C2CCN(CCCn3ccnc3C)CC2)c1`, the INHIBITION was 44.3%.
`Cc1ccc(-c2nc(CNC(C)Cn3cccn3)cs2)o1` (centres undefined): the INHIBITION was found to be -27.9%.
As for `Cc1nn(C)cc1CN(Cc1ccccn1)Cc1ccccc1Cl`, the INHIBITION is given as 48%.
Regarding `Cn1ccc(C(=O)N2CCC(Cc3cnc4[nH]ccc4c3)C2)n1` (centres undefined), the INHIBITION was -77.5%.
With `c1nc(CCC2CCCN2)cc(N2CCCCCC2)n1` (centres undefined), the INHIBITION turned out to be 5.11%.
In the case of `CNC(=O)[C@H]1C[C@@H]2CN(C(=O)c3ccoc3)C[C@@H]2N1S(C)(=O)=O` it was -15.2%; in that of `Cc1ncc2c(n1)CCCC2NC(=O)c1ccccc1Cn1cncn1` (centres undefined), 64%.
Consider `Cc1ccc(CN2CCS(=O)(=O)C(C)(C)C2)cc1C`, for which the INHIBITION is given as 70.1%.
For `COC(=O)N1CCN(Cc2ccccc2C(C)(C)C#N)CC1`, the INHIBITION is given as 39.2%.
In the case of `CCOc1ccnc(N2CCCN(c3nc(C4CC4)ns3)CC2)n1` it was -75.5%; in that of `Cc1ccc(S(=O)(=O)N2CC[C@@H]3C[C@H](NC(=O)c4[nH]ncc4Br)[C@@H]32)cc1`, 35.9%; in that of `Cc1nc(CN2CCCC(NCc3cnc(C(C)(C)C)s3)C2)no1` (centres undefined), -19.6%.
`COC(=O)c1ccc(N2CCN(C(=O)c3cc(C)on3)C(C)C2)cc1` (centres undefined): the INHIBITION amounted to 54.3%.
For the compound `N#Cc1cccc(N2CC3(CCN(C(=O)NC4CC4)C3)CC2=O)c1` (centres undefined), the INHIBITION stood at 33.4%.
As to `CC(O)(CNC(=O)c1c(F)cccc1Cl)C1CC1` (centres undefined), the INHIBITION came out at 9.79%.
Consider `CN(C1CCc2ccccc2C1)S(C)(=O)=O` (centres undefined), for which the INHIBITION was determined as 53.5%.
In the case of `CCN1CC[C@@]2(C(=O)Nc3ccccc3)CCN(S(C)(=O)=O)CC[C@@H]12`, the INHIBITION came to 35.8%.
